Data reported in PubChem BioAssay AID1851 (National Center for Advancing Translational Sciences (NCATS), 2009).
Several values for one entry are separate records, joined by “and”; a condition that tells them apart may be missing. Equal values may be shown once. Among all 16,000 compounds or so, about 2,600 (16%) were called active. Not shown: some 20% with an inconclusive outcome. Calls come from the whole dose curve; as a rule, active = well fitted curve in the direction sought with a large enough effect; inconclusive = small, poorly fitted or top-dose-only effect, or effect the other way; inactive = no such curve, though single readings can be large or run the other way. The list is a sample of the results.

Target: Cytochrome P450 2D6 (Homo sapiens) (UniProt P10635)
Sequence (P10635 whole entry, looked up): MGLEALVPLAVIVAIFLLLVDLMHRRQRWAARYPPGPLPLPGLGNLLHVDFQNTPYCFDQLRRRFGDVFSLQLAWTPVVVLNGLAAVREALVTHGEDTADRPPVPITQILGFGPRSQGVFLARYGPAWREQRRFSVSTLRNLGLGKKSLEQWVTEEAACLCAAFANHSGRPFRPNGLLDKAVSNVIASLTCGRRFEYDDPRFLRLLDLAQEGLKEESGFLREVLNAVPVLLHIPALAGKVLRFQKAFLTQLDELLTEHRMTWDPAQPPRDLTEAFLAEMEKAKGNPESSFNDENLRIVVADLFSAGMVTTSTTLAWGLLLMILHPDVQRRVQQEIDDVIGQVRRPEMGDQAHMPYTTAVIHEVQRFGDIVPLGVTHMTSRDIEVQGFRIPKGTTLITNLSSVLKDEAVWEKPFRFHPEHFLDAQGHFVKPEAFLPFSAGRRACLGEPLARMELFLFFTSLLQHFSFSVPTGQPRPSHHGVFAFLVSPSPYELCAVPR
Assay: Cytochrome panel assay with activity outcomes
Settings: recombinant CYP, pro-luciferin dealkylation, luminescence, p450-cyp2d6; series mostly up to 57.1 µM
% is set by controls: 0 for no effect and ±100 for the full control effect.

Row | SMILES | AC50 | activity, negative = inhibition
1 | Cc1nn(-c2ccccc2)c(N2CCCCC2)c1/C=N/O | inactive | –
2 | C[C@H]1CC[C@H]2C(=O)N3[C@H](c4ccc(Br)cc4)[C@@H](C)CC[C@H]3C(=O)N2[C@@H]1c1ccc(Br)cc1 | – | -7.03% [at 11.4 µM] (inactive)
3 | CCCCCCC(C)n1cc(C(C)=O)c(=O)[nH]c1=O (centres undefined) | inactive | –
4 | O=C(CN1C(=O)c2cccc3cccc(c23)C1=O)N1CCCCCC1 | inactive | –
5 | COC(=O)N1CCC2(CC1)CN(C(=O)Nc1ccc(OC)cc1)C2 | inactive | –
6 | O=c1c(-c2ccc(Cl)cc2)[n+]([O-])c2ccccc2n1OCc1ccccn1 | inactive | –
7 | COc1ccccc1Nc1nc(-c2sc(NC(=O)c3ccc([N+](=O)[O-])cc3)nc2C)cs1 | inactive | –
8 | Cc1ccc(S(=O)(=O)N2CCN(C(=O)CN3CCN(C)CC3)C2)cc1 | inactive | –
9 | CN(C)c1ccc(O)c2c1C[C@H]1C[C@H]3[C@@H](N(C)C)C(=O)C(C(N)=O)=C(O)[C@]3(O)C(=O)C1=C2O | inactive | –
10 | CC(=O)N(C[C@@H](C)C(=O)O)c1c(I)cc(I)c(N)c1I | inactive | –
11 | COc1ccc2c(c1)C(=O)N(CCc1ccc(S(=O)(=O)NC(=O)NC3CCCCC3)cc1)C(=O)C2(C)C | inactive | –
12 | COc1ccc(N2C(=O)NC(NC(=O)c3ccncc3)(C(F)(F)F)C2=O)cc1 (centres undefined) | inactive | –
13 | CC(C)SC(=N)N | inactive | –
14 | C/C(=C(/CCO)SSC[C@@H]1CCCO1)N(C=O)Cc1cnc(C)nc1N | inactive | –
15 | CO[C@@H]1COC(=O)CC=C[C@@H](C)[C@@H]2C=C[C@H](O)[C@@H](COC(=O)C/C=C\[C@H]1C)O2 | – | 13% [at 11.4 µM] (inactive)
16 | Cc1nn(C)c(C(=O)NNC(=S)Nc2ccc(Cl)cc2)c1[N+](=O)[O-] | inactive | –
17 | O=C(c1cccc(F)c1)N1CCC2(CC1)CN(c1ccncc1)C2 | inactive | –
18 | O=C(OCC1CC(c2ccccc2)=NO1)c1ccc(Cl)cc1 (centres undefined) | inactive | –
19 | Cn1c(=O)c(-c2ccccc2)nc2cnc(N3CCNCC3)nc21 | inactive | –
20 | Cc1nn(Cc2c(Cl)cccc2Cl)c(C)c1NC(=O)c1cnn2c(C(F)F)cc(-c3ccccc3)nc12 | inactive | –
21 | O=c1cc(CO)oc(CN2CCCC2)c1O | inactive | –
22 | CC(C)(C)C(=O)NNC(=O)CCCOc1ccc(Cl)cc1Cl | inactive | –
23 | N[C@@H](C(=O)O)c1ccc(C(=O)O)cc1 | inactive | –
24 | C/C(CCN1CCc2nc(-c3ccccc3)c(-c3ccccc3)cc2C1)=N\OC[C@@H](O)COCc1ccco1 | – | 7.77% [at 11.4 µM] (inactive)

Row | SMILES | AC50 | activity, negative = inhibition
25 | COc1ccc(NS(=O)(=O)c2ccc(NC(=O)c3cnn4c(C(F)F)cc(-c5ccc(C)cc5)nc34)cc2)cc1 | inactive | –
26 | c1csc(CNc2ncnc3ccc(-c4ccoc4)cc23)c1 | 15.8 µM (active) | –
27 | O=C(CSC1=NCCN1)Nc1ccccc1 | 1.58 µM (active) | –
28 | COC(=O)C(NS(=O)(=O)c1ccc(NC(C)=O)cc1)C(C)C (centres undefined) | inactive | –
29 | Oc1ccc(-c2nc(-c3ccc(F)cc3)c(-c3ccncc3)[nH]2)cc1 | 5.01 µM (active) | –
30 | CCOC(=O)c1cnc(-c2ccccc2)nc1Oc1cccc(Cl)c1 | inactive | –
31 | CCC(CC)C(=O)Nc1cccc(/C(C)=N\NC(=O)c2ccc(C)s2)c1 | inactive | –
32 | COC(=O)C1(Cc2ccccc2)C=C2C(=C(C(C)C)C(=O)C2C)CN1 (centres undefined) | 12.6 µM (active) | –
33 | Oc1c([C@H](Nc2ccccn2)c2ccccc2)ccc2cccnc12 | 0.316 µM (active) | –
34 | S=C(NCCSCc1c(Cl)cccc1Cl)Nc1ccccc1 | 4.47 µM (active) | –
35 | Cc1ccc(S(=O)(=O)NCc2ccccc2)cc1 | inactive | –
36 | CN1CCN(c2ncc3nc(-c4cn(C)c5ccccc45)c(=O)n(CCc4ccccc4)c3n2)CC1 | inactive | –
37 | CNc1cc(CSC)nc(SCc2ccc(Cl)c(Cl)c2)n1 | 28.2 µM (active) | –
38 | CC(=O)OCc1nc2ccccc2s1 | inactive | –
39 | C[C@@H](c1ccccc1)N1C(=O)[C@H]2[C@@H]3[C@H](O)[C@H](O)CC(=O)[C@H]3CC[C@H]2C1=O | – | 12.3% [at 11.4 µM] (inactive) and 1.84% [at 11.4 µM] (inactive)
40 | N#CCCn1c(=O)c(-c2ccc(Cl)cc2)nc2cnc(N3CCOCC3)nc21 | inactive | –
41 | Cc1ccccc1-c1nc(N(C)Cc2ccco2)c2ccccc2n1 | 3.16 µM (active) | –
42 | CCC(=O)n1nc(-c2ccc(OC)cc2)nc1N | inactive | –
43 | COC(=O)COc1ccsc1C(=O)OC | inactive | –
44 | CNc1cc(-c2c(C)noc2C)ncn1 | inactive | –
45 | COc1ccc(NC(=O)C(c2ccc(OC)cc2)N(C)C(=O)CNC(C)=O)cc1 (centres undefined) | inactive | –
46 | N#CC1(Nc2ccc(-c3ccc(NC4(C#N)CCCC4)cc3)cc2)CCCC1 | – | 8.6% [at 11.4 µM] (inactive)
47 | COc1cc(N)c(Cl)cc1C(=O)OCCCN1CCCCC1 | 0.126 µM (active) | –
48 | Cc1cc(NC(=O)C2=C(O)c3ccccc3S(=O)(=O)N2C)no1 | – | -6.72% [at 25.6 µM] (inactive)

Row | SMILES | AC50 | activity, negative = inhibition
49 | CCCn1c(N)[n+](CC(=O)c2ccco2)c2ccccc21 | 0.708 µM (active) | –
50 | COc1cccc(C2=NOC(C(=O)Nc3ccc(OC)c(OC)c3)C2)c1 (centres undefined) | inactive | –
51 | N#C/C(=C\c1cccs1)C(=O)NCC1CCCO1 (centres undefined) | inactive | –
52 | COc1cccc(Cn2c(=O)c(-c3cn(C)c4ccccc34)nc3cncnc32)c1 | inactive | –
53 | CCOC(=O)Oc1c(OC)cc(C(=O)O[C@H]2C[C@H]3CN4CCc5c([nH]c6cc(OC)ccc56)[C@@H]4C[C@H]3[C@@H](C(=O)OC)[C@@H]2OC)cc1OC | inactive | –
54 | Cc1cc(N(CN2CCCC2=O)C(=O)c2ccc(F)cc2)no1 | inactive | –
55 | CN(C)S(=O)(=O)c1ccc(C(=O)Nc2ccc(CN3CCCC3)cc2)cc1 | 2.51 µM (active) | –
56 | COc1ccc(/C=C2\CCCC3C2=NN(C(=O)c2ccco2)C3c2ccc(OC)c(OC)c2)cc1OC (centres undefined) | inactive | –
57 | COCCNC(=O)c1ccc2c(c1)ncn2-c1ccc(F)c(F)c1 | inactive | –
58 | CCCn1nc2cc(C(=O)NCCCCc3ccccc3)ccc2c1OCC | 7.94 µM (active) | –
59 | O=C(/C=C/c1ccccc1)N1CCN(Cc2nc3ccccc3c(=O)[nH]2)CC1 | inactive | –
60 | COc1ccc(C2/C(=C(/O)c3ccccc3)C(=O)C(=O)N2CC(C)O)c(OC)c1 (centres undefined) | inactive | –
61 | COc1ccc(C(Cl)=C(c2ccc(OC)cc2)c2ccc(OC)cc2)cc1 | – | -1.8% [at 25.6 µM] (inactive)
62 | COC(=O)c1c(C)nc2ccccc2c1C(=O)O | inactive | –
63 | Cc1ccc(OC(=O)N2CCOCC2)cc1 | inactive | –
64 | CCN(C(=O)COc1cc(=O)n(C)c2ccccc12)c1cccc(Cl)c1 | inactive | –
65 | Cc1ccc(NC(=O)/C(=C\c2cccnc2)NC(=O)c2ccco2)cc1 | inactive | –
66 | Cc1cnc(CNc2cc(-c3ccoc3)ncn2)cn1 | inactive | –
67 | CCOC(=O)c1sc(C)c(C(=O)NCC(C)(C)CN(C)C)c1N | 1.78 µM (active) | –
68 | Cc1ccc(S(N)(=O)=O)cc1NC(=O)/C=C/c1cccs1 | 14.1 µM (active) | –
69 | CN(CC(=O)N1CCN(c2ccccc2)CC1)S(=O)(=O)c1cnc[nH]1 | 14.1 µM (active) | –
70 | O=C(O)CCC(=O)N1CCc2cc(S(=O)(=O)N3CCCCC3)ccc21 | inactive | –
71 | Cc1nc2ccccn2c1/C(O)=C1\C(=O)C(=O)N(CCN2CCOCC2)C1c1cccnc1 (centres undefined) | inactive | –
72 | CC(=O)O[C@@H](C)C[N+](C)(C)C | inactive | –

Row | SMILES | AC50 | activity, negative = inhibition
73 | Cc1cccc(Nc2ccccc2C(=O)O)c1C | inactive | –
74 | COc1cccc(Nc2nc(-c3ccc(O)cc3)cs2)c1 | 8.91 µM (active) | –
75 | Oc1ccc(Cn2c(-c3ccc(O)cc3)nc3ccccc32)cc1 | – | 1.43% [at 11.4 µM] (inactive)
76 | COCC(=O)N1CCC2(CC1)CN(Cc1cc(C(F)(F)F)cc(C(F)(F)F)c1)C2 | inactive | –
77 | CCCS(=O)(=O)N1CCN(CC2CC=CCC2)CC1 (centres undefined) | 1.12 µM (active) | –
78 | CCC1C(=O)OCC1Cc1cncn1C (centres undefined) | inactive | –
79 | COc1ccc2c(c1)C(=NN)c1cc(OC)ccc1-2 | 22.4 µM (active) | –
80 | Cc1ccc(NS(=O)(=O)c2cc(C(=O)N3CCc4ccccc4C3)ccc2Cl)cc1 | inactive | –
81 | Cc1ccc(C(=O)NC(=S)Nc2ccc(S(=O)(=O)N3CCN(C)CC3)cc2)cc1 | inactive | –
82 | O=C(CSc1nnc2c(n1)[nH]c1ccc(F)cc12)OCc1ccccc1 | inactive | –
83 | c1ccc(CSc2nnc3c4ccccc4c4ccccc4c3n2)cc1 | – | -1.49% [at 11.4 µM] (inactive)
84 | COC(=O)C1=C(C)NC(C)=C([N+](=O)[O-])[C@@H]1c1ccccc1C(F)(F)F | 6.31 µM (active) | –
85 | Cc1cccc(C)c1NC(=O)[C@H](C)N | inactive | –
86 | C[C@@H](C[N+](C)(C)C)OC(N)=O | inactive | –
87 | COC(=O)c1c(NC(=O)c2ccco2)sc2c1CCC2 | inactive | –
88 | CC(C)c1nnc(NC(=O)CCC(=O)N2CCN(c3ccccn3)CC2)s1 | inactive | –
89 | Clc1ccccc1C(Nc1cnccn1)Nc1cnccn1 | – | 10.1% [at 11.4 µM] (inactive)
90 | Oc1ccc2ccccc2c1CN(Cc1c(O)ccc2ccccc12)C1CCCCC1 | 0.631 µM (active) | –
91 | O=C1CC(N2CCN(C(c3ccccc3)c3ccccc3)CC2)C(=O)N1Cc1ccc(N2CCCC2=O)cc1 (centres undefined) | inactive | –
92 | Cc1nonc1NC(=O)OCCN1CCOC1=O | inactive | –
93 | O=C1CSc2ccc(C(=O)NCCC3=CCCCC3)cc2N1 | inactive | –
94 | CCOc1ccc(/C(O)=C2/C(=O)C(=O)N(CCOCCO)C2c2cccnc2)cc1 (centres undefined) | inactive | –
